99 compounds from PubChem BioAssay AID371 (SRMLSC, 2006) can be followed below.

SMILES strings stand for the structures. About 280 (8.5%) of roughly 3,300 compounds were called active. The sample holds actives, similar compounds and a random draw of the others, so the mix is not that of the screen.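 How the source made its calls: active means mean growth inhibition over the two runs of 50% or more; inactive means mean growth inhibition under 50%.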

This assay in a line: A549 NSCLC cell proliferation inhibitors – ATP luminescence, human non-small cell lung line, primary screen (AID 371).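 Further: compound exposure lasted 72 h before the ATP read; 0% = untreated cell signal and 100% = no luminescence left.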 The settings on record: at 10 µM, stronger effect = higher value.
As for `Clc1ccc(-n2ncc3c(NCc4ccco4)ncnc32)cc1`, the growth inhibition is 51.6% (active).

`CCOc1cccc(-c2nnc3sc(-c4cccs4)nn23)c1`: the growth inhibition was 2.48% (inactive). The result for `Cc1nnc(SCCC#N)n(CCC#N)c1=O` reads -2.27% (inactive); that for `COc1ccc(C(=O)CSC2=C(C#N)C3(CCCCC3)C(C#N)=C(N)N2)cc1`, 49.2% (inactive); that for `COc1ccc(OC)c(NC(=O)CSC2=C(C#N)C(c3ccco3)C3=C(CCCC3=O)N2)c1` (centres undefined), 16.1% (inactive). In the case of `Cn1c(NCC(O)c2ccccc2)nc2c1c(=O)n(Cc1ccc(Cl)cc1)c(=O)n2C` (centres undefined), the growth inhibition was 71.7% (active). The result for `N#Cc1nc(COc2ccc(Br)cc2)oc1N1CCCC1` reads 31.8% (inactive); that for `COCCCn1cnc2c(c1=O)c1nc3ccccc3nc1n2CCc1ccccc1`, 26.2% (inactive); that for `CN1CCN(CCCN2c3ccccc3Sc3ccc(C(F)(F)F)cc32)CC1`, 93.1% (active). On to `Brc1ccc(-c2cnnc(N3CCCC3)n2)cc1`, for which the growth inhibition was 24% (inactive). Under `CCC(C)n1ncn(-c2ccc(N3CCN(c4ccc(OCC5COC(Cn6cncn6)(c6ccc(Cl)cc6Cl)O5)cc4)CC3)cc2)c1=O` (centres undefined) stands 50.3% (active).

With `Cc1ccc(CNC(=O)c2cc3c(=O)n4ccccc4nc3n(Cc3ccco3)c2=N)cc1`, the growth inhibition is 92.5% (active). In the case of `CC[C@]1(O)CC2CN(CCc3c([nH]c4ccccc34)[C@@](C(=O)OC)(c3cc4c(cc3OC)N(C=O)[C@H]3[C@@](O)(C(=O)OC)[C@H](OC(C)=O)[C@]5(CC)C=CCN6CC[C@]43[C@@H]65)C2)C1` (some centres undefined), the growth inhibition is 59.6% (active).

Regarding `COc1ccc(N(CN2C(=O)C3C4C=CC(C4)C3C2=O)C(=O)c2ccco2)cc1` (centres undefined), the growth inhibition was 4.02% (inactive). Consider `N#C/C(=C\c1ccc(O)c(O)c1)C(=O)NCCCc1ccccc1`, for which the growth inhibition was 64.3% (active). Under `COc1ccc(Cn2c(=O)c3c(nc(NCCO)n3C)n(C)c2=O)cc1` stands 3.12% (inactive); under `CCOC(=O)c1ccc(NCC(O)COc2ccccc2)cc1` (centres undefined), 31.1% (inactive). The result for `OC(CCN1CCCCC1)(c1ccccc1)C1CCCCC1` (centres undefined) reads 1.96% (inactive); that for `Cc1ccc(Cn2ncc3c(N4CCN(Cc5ccc(Cl)cc5)CC4)ncnc32)cc1`, 53.7% (active). Under `Cc1cc(=O)oc2cc(OCCSCCN3CCOCC3)ccc12` stands 8.74% (inactive); under `Cc1c(C(=O)O)c(=S)sn1CCOc1ccccc1`, 3.85% (inactive). For `CCn1cc(C(=O)NCc2ccco2)c(=O)c2cc(F)c(N3CCN(C(=O)c4ccco4)CC3)cc21`, the growth inhibition was 59.3% (active). Take `COc1ccc2[nH]c(C)c(C(=O)CN3CCN(C(=O)c4ccco4)CC3)c2c1`: the growth inhibition is 7.48% (inactive). Under `CCCCCCCCCCCCCCCC(O)C(N)CO` (centres undefined) stands 94.3% (active); under `O=C1c2ccccc2C(=O)C1c1ccc2ccccc2n1`, 74.9% (active); under `Cc1cccc(C)c1OCC(=O)Nc1cccc(-c2nnc(-c3ccccc3)o2)c1`, 53% (active). Under `COc1ccc(OC)c(C2C(C#N)=C(N)Oc3cc(C)[nH]c(=O)c32)c1` (centres undefined) stands 3.98% (inactive); under `CCc1cccc(CC)c1N(COC)C(=O)Cn1nnc2ccccc21`, -7.86% (inactive); under `COC1=CC(=O)CC(C)C12Oc1c(Cl)c(OC)cc(OC)c1C2=O` (centres undefined), 51.2% (active). Turning to `Cc1cccc(-n2ncc3c(NCc4ccco4)ncnc32)c1`, the growth inhibition is 63% (active). Regarding `COc1ccc(-c2ncncc2-c2csc(C)n2)c(O)c1`, the growth inhibition was 3.39% (inactive). Under `CCOC(=O)N1CCN(C2OC(=O)c3ccccc32)CC1` (centres undefined) stands -1.65% (inactive). As for `CCCc1[nH]n(-c2nc3ccccc3s2)c(=O)c1C=NCCN1CCOCC1`, the growth inhibition is 3.16% (inactive). The result for `CCCCNC(=O)N1CCOCCOCCN(C(=O)NCCCC)CCOCC1` reads 2.17% (inactive). Consider `COCCn1c(N)c(C(=O)NCC2CCCO2)c2nc3ccccc3nc21` (centres undefined), for which the growth inhibition was 23.5% (inactive). The result for `O=CN1CCN(C(=O)CN2C(=O)c3ccccc3C2=O)CC1` reads -3.2% (inactive); that for `COc1cccc(-c2nc(N3CC(C)CC(C)C3)c3ccccc3n2)c1O` (centres undefined), 30.1% (inactive); that for `CC1C[C@@]2(NC(=O)NC2=O)C(C)CN1C` (some centres undefined), 2.94% (inactive). Under `c1cncc(-c2nnc3sc(C4CCCCC4)nn23)c1` stands 25.4% (inactive). The result for `OCCOCCN1CCN(C(c2ccccc2)c2ccc(Cl)cc2)CC1` (centres undefined) reads 1.66% (inactive). With `O=C(O)C1CC=CCC1C(=O)N1CCN(c2nc(-c3ccccc3)c3ccccc3n2)CC1` (centres undefined), the growth inhibition is 25.7% (inactive). As for `COc1ccccc1C(=O)N1CCN(Cc2ccc3c(c2)OCO3)CC1`, the growth inhibition is 8.7% (inactive). Under `CC1(C)Cc2c(C#N)c(NCCc3ccccc3)nc(-c3ccco3)c2CO1` stands 1.2% (inactive); under `CCCC(CCC(=O)Nc1ccc(C(=O)OC)cc1)C(=O)O` (centres undefined), 5.31% (inactive). Under `COc1ccc(C2=CC(c3cccc(OC)c3)n3nnnc3N2)cc1` (centres undefined) stands 27.1% (inactive); under `CC(=O)Nc1ccc(OC(=O)CC2SC(=O)NC2=O)cc1` (centres undefined), 1.99% (inactive). As for `CCN(CC)C(=O)c1ccc(O)c(OC)c1`, the growth inhibition is -6.2% (inactive).

As to `COc1ccccc1NC(=O)CSc1nnc(-c2ccc(NC(C)=O)cc2)n1C`, the growth inhibition was -3.92% (inactive). Under `COC(=O)CSc1nc2c(c(=O)n(C)c(=O)n2C)n1CCC(C)C` stands -2.98% (inactive); under `c1cncc(-c2nnc3sc(-c4ccco4)nn23)c1`, 3.63% (inactive). Turning to `CCOc1nc(-c2ccncc2)nc2ccccc12`, the growth inhibition was 10.3% (inactive). Turning to `Cn1c(N2CCN(c3ccccn3)CC2)nc2c1c(=O)n(Cc1ccccc1Cl)c(=O)n2C`, the growth inhibition was 7.18% (inactive). `CCN(CC)c1ccc(-c2nn3c(-c4cccnc4)nnc3s2)cc1`: the growth inhibition was 80.9% (active).

As to `CCOC(=O)C(OC(=O)c1sc(=S)n(C)c1C)C(C)=O` (centres undefined), the growth inhibition is -4.85% (inactive).

Take `O=C(Oc1oc(-c2ccco2)nc1C=Nc1ccccc1)c1ccoc1`: the growth inhibition is 34.4% (inactive).

In the case of `CCCCCCSC1=C(C#N)C(c2ccccc2)CC(=O)N1` (centres undefined), the growth inhibition was 17.1% (inactive). On to `[N-]=[N+]=CC(=O)c1ccnc(C(=O)C=[N+]=[N-])c1`, for which the growth inhibition is 23.6% (inactive). For `CC(C)c1nc(NCCN2CCOCC2)c(C#N)c2c1COC(C)(C)C2`, the growth inhibition is 20.7% (inactive). Under `COc1ccc(C2C(C#N)=C(SC)NC3=C2C(=O)CC(C)(C)C3)cc1` (centres undefined) stands 11.2% (inactive). With `CC1(C)Cc2c(c(-c3ccccc3)nc(N3CCCC3)c2C(N)=O)CO1`, the growth inhibition was 7.2% (inactive).

As to `COc1cccc(OCCN2CCN(c3ncnc4c3cnn4-c3ccccc3)CC2)c1`, the growth inhibition was 46.7% (inactive). The result for `COc1ccc(N/C(=N\c2nc(C)cc(C)n2)NC(=O)C(C)C)cc1OC` reads 7.92% (inactive).

Turning to `CCCCN(CCCC)C(=O)CSc1nnc2n(C)c(=O)c3c4c(sc3n12)CCCC4`, the growth inhibition was 70% (active). Under `Cc1ccsc1C1NC(=O)c2c(sc3c2CCCC3)N1` (centres undefined) stands 45.3% (inactive); under `COCc1[nH]nc2c1C(c1cccc(OC)c1)C(C#N)=C(N)O2` (centres undefined), 8.14% (inactive); under `Cc1cc(=O)n2[nH]cnc2n1`, 4.42% (inactive). `CC1(C)NC(=O)N(CC(O)Cn2nnc3ccccc32)C1=O` (centres undefined): the growth inhibition is 8.44% (inactive).

As to `CCOC(=O)c1c(C)n(C)c2ccc(OC)c(NC(=O)CN3CCN(Cc4ccccc4)CC3)c12`, the growth inhibition was 12.1% (inactive).

Turning to `CCOC(=O)CSc1nc(N)c2c3c(sc2n1)CCCC3`, the growth inhibition is -5.16% (inactive). For `CSC(=Nc1ccccc1)C1=C(O)COC1=O`, the growth inhibition was 3.6% (inactive).

As to `CCn1cc(C(=O)NCCc2ccccc2)c(=O)c2cc(F)c(N3CCN(C)CC3)cc21`, the growth inhibition is 89.8% (active). On to `Cc1cc(C)n(CC2CC(=O)N(c3ccc(Cl)c(Cl)c3)C2=O)n1` (centres undefined), for which the growth inhibition is 0.6% (inactive).

Regarding `CCOC(=O)CSc1nc(N2CCOCC2)c2c(c1C#N)CC(C)(C)N(C)C2`, the growth inhibition was 13.9% (inactive). The result for `CN1CCN(C2=Nc3cc(Cl)ccc3Nc3ccccc32)CC1` reads 26% (inactive); that for `Clc1ccc2nc(N3CCNCC3)nc(-c3ccccc3)c2c1`, 92.3% (active); that for `CCOC(=O)CSC1=C(C#N)C(c2ccc(OC)cc2)C2=C(CC(C)(C)CC2=O)N1` (centres undefined), 9.46% (inactive). Under `CC(C)C1Cc2c(C#N)c(N)n(C)c(=S)c2CO1` (centres undefined) stands 11.2% (inactive); under `COc1ccc(/C(O)=C2/C(=O)C(=O)N(CCCN(C)C)C2c2ccc(C)o2)cc1Cl` (centres undefined), 1.2% (inactive). The result for `CCSc1nnc(NC(=O)NC(CC)(C(F)(F)F)C(F)(F)F)s1` reads 82.1% (active); that for `COc1ccc(Cn2ccnc2)cc1Br`, 7.92% (inactive). As for `CC1(C)Cc2c(c(-c3ccco3)[nH]c(=O)c2C#N)CS1`, the growth inhibition is 0.57% (inactive).

On to `CCSc1nc(N)c2c3c(sc2n1)CCC3`, for which the growth inhibition is 6.53% (inactive). Under `Cn1c(=O)n(CCC(=O)O)c2ccccc21` stands 1.48% (inactive); under `Cc1cc(=O)oc(C)c1C(=O)N1CCN(Cc2ccc3c(c2)OCO3)CC1`, 8.78% (inactive); under `C=CCn1c(=S)[nH]c2ccccc2c1=O`, 6.62% (inactive). Under `CNCCC=C1c2ccccc2CCc2ccccc21` stands 79.8% (active); under `Fc1ccccc1-c1nc(NCCCN2CCOCC2)c2ccccc2n1`, 4.04% (inactive). For `COc1ccc(/C(O)=C2/C(=O)C(=O)N(CCN3CCOCC3)C2c2ccccn2)cc1OC` (centres undefined), the growth inhibition was 0.85% (inactive). The result for `c1ccc2c(c1)CCN(c1ncnc3c1[nH]c1ccccc13)C2` reads 77.4% (active); that for `NC(=O)C(c1ccccc1)C1CCCC1` (centres undefined), 2% (inactive); that for `CCCOc1cccc(C2C(C(=O)c3ccc(C)o3)=C(O)C(=O)N2CCCN(C)C)c1` (centres undefined), 2.48% (inactive).

As for `CN(C)CCN(Cc1ccccc1)c1ccccn1`, the growth inhibition was 0.66% (inactive).

`Cn1c(CSc2ncn[nH]2)nc2ccccc21`: the growth inhibition was -2.84% (inactive). The result for `COC(=O)c1ccc(N2C(=O)CC(N3CCN(C(=O)c4ccco4)CC3)C2=O)cc1` (centres undefined) reads -5.76% (inactive); that for `COc1ccccc1N(Cc1cc2cccc(C)c2[nH]c1=O)C(=O)C(C)C`, 12.1% (inactive); that for `COC(=O)CC1=C(C(=O)OC)C(c2ccncc2)C(C#N)=C(N)O1` (centres undefined), 3.31% (inactive). For `C[C@@H]1C[C@H](Nc2ccccc2)c2ccccc2N1C(=O)c1cccnc1`, the growth inhibition was 53.7% (active). Under `COc1cc(-c2nn3c(C4CCCCC4)nnc3s2)cc(OC)c1OC` stands 18.1% (inactive); under `COC(=O)c1ccc(Cn2c(O)c(N=O)c3ccccc32)o1`, 8.55% (inactive).
